TGFb inhibitor = inhibitors of TGF-b signaling | 410,000 compounds, 1.2% hits | Potency, µM (titrated, usually from 46.1 µM), usual class: inhibitors | HepG2 CAGA-GFP TGF-b/SMAD3 reporter, GFP fluorescence, 18 h; TGF-beta stimulated, 500 pg/mL final | AID 588855; note: nearly all actives have a fitted effect of over 65% in size
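Inhibition of TGF-beta-driven CAGA-GFP reporter expression in HEPG2 cells is measured by cellular GFP fluorescence after 18 h stimulation with 500 pg/mL recombinant TGF-beta in 1% FBS medium at 37 degrees C.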
HTT cytoprotect = cytoprotection in Huntington HTT-Q103 PC12 cell model. PC12 HTT-Q103 induced, cytoprotection, ATP luminescence, 40 h. Potency, µM (doses to about 56.4 µM), hits mostly activators. 230,000 compounds, 0.14% hits; note: nearly all actives have a fitted effect of over 45% in size
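Huntington model: PC12 line, ecdysone-inducible HTTQ103 exon1–GFP, tebufenozide 100 nM. Test articles in a dose series. Endpoint luminescence from cellular ATP.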
HepG2 viability = HepG2 cytotoxicity, counter-screen for TGF-b inhibitors | HepG2 CAGA-GFP viability, ATP luminescence, 18 h | Potency, µM (highest dose often 46.1 µM), actives largely listed as cytotoxic | 410,000 compounds, 0.76% hits | AID 588856
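CellTiter-Glo luminescence gave cytotoxicity after 18 hours at 37 degrees C. The cells were HepG2 CAGA-GFP in 1% FBS DMEM, stimulated with 500 pg/mL TGF-beta after compound addition. %Activity was normalised to no-cell wells (complete cell-killing) and DMSO (no toxicity), and curves were fitted and classified.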
HttQ103 aggreg = reduces HttQ103-GFP aggregates in PC12 cells; PC12 HttQ103-GFP aggregates, Acumen cytometry, 40 h; Potency, µM (titrated, usually from 46.1 µM), actives largely listed as inhibitors; 220,000 compounds, 1.1% hits; AID 1688; note: nearly all actives have a fitted effect of over 60% in size
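Read-out: GFP aggregate count by laser scanning cytometer (488 nm excitation, 500-530 nm emission, 1–25 µm objects >6 SD above background). Cells: PC12, inducible HTTex1-Q103-GFP, 100 nM tebufenozide; compounds titrated.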
S2 tox = viability counter-screen for ATXN expression inhibitors; S2 cells (HEK-293 line with an ATXN2-luciferase reporter) viability, CellTiter-Fluor protease fluorescence, 24 h; Potency, µM (titrated, usually from 56.7 µM), usual class: cytotoxic; 400,000 compounds, 0.49% hits; note: nearly all actives have a fitted effect of over 40% in size
ATXN2 expr inh = ATXN2 expression inhibition; HEK-293 ATXN2-luciferase reporter, luminescence, 24 h; Potency, µM (highest dose often 57 µM), usual class: inhibitors; 360,000 compounds, 0.72% hits; AID 1745845; note: nearly all actives have a fitted effect of over 55% in size
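qHTS (up to 57 uM final) was run with 24 h compound exposure of reporter cells at 37 °C. Each well was multiplexed: SteadyGlo luminescence measured ATXN2-luciferase expression after a fluorogenic Gly-Phe-AFC viability readout (25 uM final).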
Of the large screens only hits and unclear results are named; the others gave an inactive call; ! = not active in a repeat. This is a sample that favours compounds with a hit; in the whole collection about 2.8% have one here. Calls come from the whole dose curve; as a rule, active = well fitted curve in the direction sought with a large enough effect; inconclusive = small, poorly fitted or top-dose-only effect, or another doubt; inactive = no such curve, though single readings can be large; an effect the other way counts as inactive or inconclusive.

O=C1C=CC(=O)N1CCCCCCN1C(=O)C=CC1=O	TGFb inhibitor 4.5µM, HttQ103 aggreg 5µM, ATXN2 expr inh inconclusive (no result: S2 tox)
NC1=NC(=O)/C(=C\c2cccnc2)S1	TGFb inhibitor inconclusive, HttQ103 aggreg 8.91µM (no result: ATXN2 expr inh)
COc1cc2c3nnc(-c4ccc(F)cc4)c-3cn(Cc3cccc(F)c3)c2cc1OC	HttQ103 aggreg 10µM (no result: S2 tox)
Cc1cccc(OCC(=O)Nc2ccc3c(c2)nc(CCN2CCC(C)CC2)n3C)c1	S2 tox inconclusive (no result: HTT cytoprotect, HttQ103 aggreg)
C=CC[N@@+]12CC[C@@]34c5ccccc5N5/C=C6/[C@H]7C[C@H]8[C@@]9(CC[N@@+]8(CC=C)C/C7=C/CO)c7ccccc7N(/C=C(/[C@@H](C[C@@H]31)/C(=C\CO)C2)[C@H]54)[C@@H]69	none (no result: TGFb inhibitor, HTT cytoprotect, HepG2 viability, HttQ103 aggreg, ATXN2 expr inh)
O=C1N[C@@H](Cc2ccccc2)COC(=O)[C@@H](Cc2ccc(F)cc2)CC/C=C/C[C@H]1CC(=O)N(CCO)Cc1ccccc1	TGFb inhibitor inconclusive, S2 tox 22µM, ATXN2 expr inh inconclusive (no result: HTT cytoprotect, HttQ103 aggreg)
CC(C)=CCc1c(O)cc(O)c2c1O[C@H](c1ccccc1)CC2=O	none (no result: TGFb inhibitor, HepG2 viability, HttQ103 aggreg, S2 tox, ATXN2 expr inh)
S=C(S)NCCCn1ccnc1	none (no result: TGFb inhibitor, HepG2 viability, HttQ103 aggreg, S2 tox, ATXN2 expr inh)
COc1ccc(C(=O)Nc2ccc3nc4c(c(Nc5ccc(OC)c(OC)c5)c3c2)CCCC4)c(OC)c1	TGFb inhibitor inconclusive, S2 tox 28.2µM, ATXN2 expr inh inconclusive (no result: HTT cytoprotect, HttQ103 aggreg)
COCCCNC(=O)c1oc2c(c1C)-c1nn(Cc3ccc(Cl)cc3)cc1CC2	none (no result: HTT cytoprotect, HttQ103 aggreg, S2 tox, ATXN2 expr inh)
O=C1C(=O)c2ccccc2C(O)=C1CCCCl	TGFb inhibitor 2.51µM, HepG2 viability 2µM, ATXN2 expr inh 25.1µM (no result: S2 tox)
COc1cc(/C=c2\[nH]c(=O)/c(=C/c3cc(OC)c(OC)c(OC)c3)[nH]c2=O)cc(OC)c1OC	none (no result: HTT cytoprotect, HttQ103 aggreg, S2 tox, ATXN2 expr inh)
Nc1cc(=O)[nH]c(SC/C=C/c2ccccc2)n1	none
CCOC(=O)c1c(C)oc2cc(Cl)c(O)c(CN(C)C)c12	none
Cc1cccc(C(C)C)c1NC(=O)COC(=O)Cc1ccsc1	none
C=C1CC[C@@H]2O[C@]2(C)CC[C@@H]2[C@H]1CC2(C)C	none (no result: TGFb inhibitor, HepG2 viability, HttQ103 aggreg, S2 tox, ATXN2 expr inh)
OC(c1cc(C(F)(F)F)nc2c(C(F)(F)F)cccc12)C1CCCCN1 (stereo unspecified)	TGFb inhibitor inconclusive, ATXN2 expr inh inconclusive (no result: HttQ103 aggreg, S2 tox)
Cc1ccc(S(=O)(=O)/N=C2/C=C(Sc3ncn[nH]3)C(=O)c3ccccc32)c(C)c1	HttQ103 aggreg 5µM (no result: TGFb inhibitor, HepG2 viability, S2 tox, ATXN2 expr inh)
Cc1cnc2ccccc2c1/C=C/c1ccc(N)cc1	none (no result: HTT cytoprotect, HttQ103 aggreg, S2 tox, ATXN2 expr inh)
CCC(=O)N1C2=C(c3ccccc3[C@@H]1CC(=O)Nc1ccc3ccccc3c1)[C@@H]1C(=O)N(c3ccccc3)C(=O)[C@@H]1[C@H](C)C2	none (no result: TGFb inhibitor, HepG2 viability, HttQ103 aggreg, S2 tox, ATXN2 expr inh)
O=C(O)CCn1cc(/C=C/C(=O)c2ccc(Cl)cc2)c(-c2ccc(Br)cc2)n1	TGFb inhibitor inconclusive, HepG2 viability 16µM, HttQ103 aggreg inconclusive, ATXN2 expr inh inconclusive
Cc1ccc(S(=O)(=O)CCC(=O)c2ccc(O)cc2O)cc1	TGFb inhibitor 11µM, HepG2 viability 11µM
NC(=O)C1CCCc2c1[nH]c1ccc(Cl)cc21 (stereo unspecified)	none (no result: TGFb inhibitor, HTT cytoprotect, HepG2 viability, HttQ103 aggreg, S2 tox)
Cc1ccc(NC(=O)C(OC(=O)c2ccc(NC(N)=O)cc2)c2ccccc2)cc1Cl (stereo unspecified)	TGFb inhibitor inconclusive, HepG2 viability 13µM
OC(CNCCNc1ncccc1C(F)(F)F)Cn1ccc2ccccc21 (stereo unspecified)	TGFb inhibitor inconclusive, HepG2 viability 15.8µM (no result: ATXN2 expr inh)
NCC[C@H]1CCC[C@H](CCN)N1	none (no result: TGFb inhibitor, HepG2 viability, HttQ103 aggreg, S2 tox, ATXN2 expr inh)
Cc1cc(C)c(Cc2c(C)nc3c(C(=O)NCc4ccco4)cnn3c2C)c(C)c1	HttQ103 aggreg inconclusive, S2 tox 20µM, ATXN2 expr inh 14µM
Cc1cc(CNC(=O)c2cnn(-c3nccc(-c4ccc5c(c4)OCO5)n3)c2C2CC2)on1	none (no result: TGFb inhibitor, HTT cytoprotect, HepG2 viability, HttQ103 aggreg, ATXN2 expr inh)
COc1ccc(CCN(Cc2ccccn2)C(=S)Nc2cccc(C)c2)cc1OC	HepG2 viability 5.01µM, S2 tox inconclusive
Nc1c(Cl)cc(C2=NCCn3c2c2ccc([N+](=O)[O-])cc2[n+]3[O-])cc1Cl	TGFb inhibitor 11.2µM, S2 tox inconclusive, ATXN2 expr inh inconclusive (no result: HTT cytoprotect, HttQ103 aggreg)
CCCCCCCCCCCCCCCC[N+](C)(C)Cc1ccccc1	HttQ103 aggreg inconclusive, S2 tox 35.5µM, ATXN2 expr inh 31.6µM (no result: TGFb inhibitor, HepG2 viability)
CCOC(=O)/C=C/C(=O)Nc1cccc([N+](=O)[O-])c1	TGFb inhibitor 11.2µM, HepG2 viability 12.6µM, S2 tox inconclusive, ATXN2 expr inh inconclusive
Cc1ccnc(Nc2nc(-c3ccc(O)c(O)c3)cs2)c1	TGFb inhibitor 14.1µM, S2 tox inconclusive (no result: HTT cytoprotect, HttQ103 aggreg)
Cc1sc2nc(CN3CCCC3)nc(Cl)c2c1C	TGFb inhibitor inconclusive, HttQ103 aggreg 12.6µM
Cc1cccc(C(=O)N[C@H]2CC[C@@H](n3cc(C(=O)N4CCCC4)nn3)CC2)c1	none (no result: TGFb inhibitor, HTT cytoprotect, HepG2 viability, HttQ103 aggreg, ATXN2 expr inh)
Cc1ccccc1CN1C[C@@H]2C[C@@H](c3cnc(N4CCOCC4)s3)N3CCC[C@@]23C1=O	TGFb inhibitor inconclusive, HttQ103 aggreg 2.5µM (no result: ATXN2 expr inh)
COc1cc(C(=O)NC(c2ccc(Cl)cc2)c2cc(Cl)c3cccnc3c2O)cc(OC)c1OC (stereo unspecified)	S2 tox inconclusive, ATXN2 expr inh inconclusive (no result: HTT cytoprotect, HttQ103 aggreg)
CNC(=O)c1ccc2cc(C3(O)CCn4cncc43)ccc2c1 (stereo unspecified)	none (no result: TGFb inhibitor, HTT cytoprotect, HepG2 viability, HttQ103 aggreg, S2 tox)
c1cc(C(c2nnnn2C2CCCC2)N2CCOCC2)ccn1 (stereo unspecified)	none
COc1cc2c3nnc(-c4ccccc4)c-3cn(Cc3ccc(F)cc3)c2cc1OC	HepG2 viability 22.4µM, ATXN2 expr inh inconclusive (no result: S2 tox)
CCS(=O)(=O)c1ncc(Cl)c(C(=O)NCc2ccccc2)n1	none (no result: TGFb inhibitor, HTT cytoprotect, HttQ103 aggreg, S2 tox, ATXN2 expr inh)
CCn1c(CN2CCC(C)CC2)nc2cc(NC(=O)COc3ccc(Cl)c(C)c3)ccc21	TGFb inhibitor 3.98µM, S2 tox inconclusive, ATXN2 expr inh inconclusive (no result: HTT cytoprotect, HttQ103 aggreg)

Assay outcomes deposited in PubChem BioAssay by National Center for Advancing Translational Sciences (NCATS).
